Inconclusive results are not listed. Activity calls are given as the source filed them. Calls follow the shape of the dose curve; as a rule, active = well fitted activation curve with a large enough effect; inconclusive = small, poorly fitted or top-dose-only effect; inactive = no such curve, though single readings can be large or run the other way.
Assay: qHTS assay for re-activators of p53 using a Luc reporter: Hit Validation; also: nearly all actives have a fitted effect of over 75% in size; as to activation: 0% is about no effect
Settings: p53-responsive luciferase reporter cells, luminescence, H1299 line expressing heat-sensitive Ala138Val p53; series mostly up to 46.1 µM; activation: at the top concentration
Method in brief: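 Hit confirmation with a 1:5 dilution series, at 37 deg C for 24 hrs, in H1299 cells co-expressing temperature-sensitive p53-A138V and p53-responsive luciferase. Nocodazole served as control; luminescence read after 10 min with detection reagent.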
Potency is read from the fitted curve at half-maximal effect.

Potency, active:
Cc1cc(/C=N/Nc2ncnc(N)c2[N+](=O)[O-])c(C)n1-c1ccccc1 92 nM
Cc1cc(C(=O)Nc2ccc(Br)cn2)sc1C 2060 nM
Cc1cccc(-n2c(C)cc(C(=O)NC3CCCCC3)c2C)c1 7310 nM
c1ccc(-c2ccc(-c3ccccn3)nn2)nc1 82 nM
Cc1cc(NC(=O)c2ccco2)sc1C 18400 nM
O=C(NOCc1ccccc1)c1ccccc1 9200 nM
Cc1nc(NC(=O)c2csc3ccccc23)sc1C 820 nM
Cc1cs/c(=N/C(=S)Nc2ccccc2)n1C 1840 nM
N#C/C(=C/c1ccccc1[N+](=O)[O-])c1nc(C2CC2)cs1 5800 nM
O=C1CCCC(O)=C1N=Nc1ccc2c(c1)OCO2 23100 nM
CC(C)/C=C1\CC/C(=C\c2ccc(N(C)C)cc2)C1=O 2910 nM
Clc1ccc(OCc2cc(-c3ccccc3)no2)c(Cl)c1 1160 nM
CC(C)CCn1cnc2c(sc3nc4c(cc32)CSC(C)(C)C4)c1=O 517 nM
Cc1ccsc1C(=O)Nc1ccc2c(c1)OCCO2 326 nM
CN(C)c1ccc(/C=N/Nc2nncc3ccccc23)cc1 366 nM
CN(/N=C/c1ccc2c(c1)OCO2)c1ccccc1 14600 nM
C/C(=N\NC(=O)c1ccc(F)cc1)c1ccccn1 2060 nM
O=C(Nc1ccc(Br)cn1)c1cccc(-c2cc3ccccc3oc2=O)c1 16400 nM
Cc1cccc(N/C=C/C(=O)c2cccs2)c1C 65.1 nM

activation, inactive:
O=C(/C=C/c1ccccc1)NC1CCSC1=O (configuration not stated) 23.4% [at 9.22 µM]
COC(=O)c1ccc(CSc2nnc(-c3c[nH]c4ccccc34)n2-c2ccccc2)cc1 5.21%
COc1cc(C2=NOC(C(=O)NCc3ccc(F)cc3)C2)cc(OC)c1OC (configuration not stated) 26.6%
O=S(=O)(CCOc1ccccc1)c1nc2ccccc2[nH]1 -10.9%
Cc1ccc(/C=C(\C#N)C(=O)NCC2CCCO2)o1 (configuration not stated) 65.6%
COCCn1c(SCC(=O)Nc2ccc(N3CCOCC3)cc2)nc2ccccc21 7.81%
O=C(COC(=O)c1cn(-c2ccccc2)nc1-c1ccc(F)cc1)Nc1ncc(Cl)cc1Cl 21.9%
C/C(CC(C)C)=N\NC(=O)Nc1ccccc1 29.2%
CCCCCNC(=O)N[C@H](C(=O)O)C(C)C -15.6%
Cn1c(Cc2cccs2)nnc1SCc1nc2ccccc2[nH]1 6.77%
O=C(NCCC1=CCCCC1)c1ccc(F)c(S(=O)(=O)N2CCOCC2)c1 -84.4%
Cc1cc2[nH]c3ccccc3c2c(C)n1 -14.6%
O=C1c2cccc3cc([N+](=O)[O-])cc(c23)C(=O)N1CCN1CCCC1 147%
CCN(Cc1ccccc1)C(=O)CN1C(=S)NC(C)(C)CC1C (configuration not stated) -15.4% [at 9.22 µM]
COc1ccc2cc3c(N)nn(C(=O)c4ccc(Cl)c([N+](=O)[O-])c4)c3nc2c1 -10.9%
O=C(CN1C(=O)NC2(CCCc3ccccc32)C1=O)c1ccc(F)cc1 (configuration not stated) -10.9%
COc1ccc(N2CCN(CC(=O)Nc3ccc(C)cc3)CC2)cc1 -1.56%
COCCSc1nnc(NC(=O)CCS(=O)(=O)c2ccccc2)s1 -38.9% [at 9.22 µM]

Source: PubChem BioAssay AID624305 (National Center for Advancing Translational Sciences (NCATS), 2012)
